# Assay results from the supplement of paper PMC8728848.
# The sample as a whole holds a higher share of the strongest signals than the screen did.
# Experiments:
# Assay in all cases: glycan array binding signal (z-score within array); higher = stronger binding
# Conditions in all cases: glycan notation: IUPAC condensed, linker removed
# [1] = target: Fuc(a1-2)Gal(b1-3)GlcNAc(b1-3)Gal(b1-4)Glc
# Summary of the method: (§1)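 Negative Z-scores can be read as non-binding. The Z-score is calculated within each array and then averaged across arrays of one protein sequence at different concentrations or buffers and across linkers. Arrays, 3228 in all, were curated from the Consortium for Functional Glycomics database and kept only where the protein sequence was available.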
# [2] = target: Fuc(a1-2)Gal(b1-4)[Fuc(a1-3)]GlcNAc(b1-3)Gal(b1-4)[Fuc(a1-3)]GlcNAc(b1-3)Gal(b1-4)[Fuc(a1-3)]GlcNAc
# Summary of the method: as §1
# Fuc(a1-2)[Gal(a1-3)]Gal = target: Fuc(a1-2)[Gal(a1-3)]Gal
# Summary of the method: as §1
# [3] = target: Fuc(a1-2)[Gal(a1-3)]Gal(b1-3)GlcNAc(b1-2)Man(a1-3)[Fuc(a1-2)[Gal(a1-3)]Gal(b1-3)GlcNAc(b1-2)Man(a1-6)]Man(b1-4)GlcNAc(b1-4)GlcNAc
# Summary of the method: as §1
# [4] = target: Fuc(a1-2)[Gal(a1-4)]Gal(b1-4)GlcNAc
# Summary of the method: as §1
# [5] = target: Fuc(a1-2)[GalNAc(a1-3)]Gal(b1-4)[Fuc(a1-3)]GlcNAc(b1-3)GalNAc
# Summary of the method: as §1
# [6] = target: Fuc(a1-2)[GalNAc(b1-3)]Gal
# Summary of the method: as §1
# Fuc(b1-3)GlcNAc = target: Fuc(b1-3)GlcNAc
# Summary of the method: as §1
# Gal(a1-2)Gal = target: Gal(a1-2)Gal
# Summary of the method: as §1
# [7] = target: Gal(a1-3)Gal(b1-3)[Fuc(a1-4)]GlcNAc(b1-2)Man(a1-3)[Gal(a1-3)Gal(b1-3)[Fuc(a1-4)]GlcNAc(b1-2)Man(a1-6)]Man(b1-4)GlcNAc(b1-4)GlcNAc
# Summary of the method: as §1
# [8] = target: Gal(b1-3)GlcNAc(b1-3)Gal(b1-4)Glc
# Summary of the method: as §1
# [9] = target: Gal(b1-3)GlcNAc(b1-3)Gal(b1-4)[Fuc(a1-3)]GlcNAc(b1-6)[Gal(b1-3)GlcNAc(b1-3)]Gal(b1-4)Glc
# Summary of the method: as §1
# [10] = target: Gal(b1-3)GlcNAc(b1-6)[Gal(b1-3)]GalNAc
# Summary of the method: as §1
# [11] = target: Gal(b1-3)[Fuc(a1-4)]GlcNAc(b1-3)Gal(b1-3)[Fuc(a1-4)]GlcNAc
# Summary of the method: as §1
# Gal(b1-4)GlcNAc = target: Gal(b1-4)GlcNAc
# Summary of the method: as §1
# [12] = target: Gal(b1-4)GlcNAc(b1-2)Man(a1-3)[Gal(b1-4)GlcNAc(b1-2)Man(a1-6)][Gal(b1-4)GlcNAc(b1-4)]Man(b1-4)GlcNAc(b1-4)[Fuc(a1-6)]GlcNAc
# Summary of the method: as §1
# [13] = target: Gal(b1-4)GlcNAc(b1-2)Man(a1-6)Man(b1-4)GlcNAc(b1-4)GlcNAc
# Summary of the method: as §1
# [14] = target: Gal(b1-4)GlcNAc(b1-3)Gal(b1-4)GlcNAc(b1-2)Man(a1-3)[Gal(b1-4)GlcNAc(b1-3)Gal(b1-4)GlcNAc(b1-2)Man(a1-6)]Man(b1-4)GlcNAc(b1-4)GlcNAc
# Summary of the method: as §1
# [15] = target: Gal(b1-4)GlcNAc(b1-3)Gal(b1-4)GlcNAc(b1-3)Gal(b1-4)GlcNAc(b1-3)Gal(b1-4)GlcNAc(b1-2)Man(a1-3)[Gal(b1-4)GlcNAc(b1-3)Gal(b1-4)GlcNAc(b1-3)Gal(b1-4)GlcNAc(b1-3)Gal(b1-4)GlcNAc(b1-2)Man(a1-6)]Man(b1-4)GlcNAc(b1-4)GlcNAc
# Summary of the method: as §1
# [16] = target: Gal(b1-4)GlcNAc(b1-3)Gal(b1-4)GlcNAc(b1-3)Gal(b1-4)GlcNAc(b1-3)Gal(b1-4)GlcNAc(b1-3)Gal(b1-4)GlcNAc(b1-3)Gal(b1-4)GlcNAc(b1-2)Man(a1-3)[Gal(b1-4)GlcNAc(b1-3)Gal(b1-4)GlcNAc(b1-3)Gal(b1-4)GlcNAc(b1-3)Gal(b1-4)GlcNAc(b1-3)Gal(b1-4)GlcNAc(b1-3)Gal(b1-4)GlcNAc(b1-2)Man(a1-6)]Man(b1-4)GlcNAc(b1-4)GlcNAc
# Summary of the method: as §1
# [17] = target: Gal(b1-4)GlcNAc(b1-3)Gal(b1-4)GlcNAc(b1-6)[Gal(b1-3)]GalNAc
# Summary of the method: as §1
# [18] = target: Gal(b1-4)GlcNAc(b1-3)GalNAc
# Summary of the method: as §1
# [19] = target: Gal(b1-4)GlcNAc(b1-3)[GlcNAc(b1-6)]Gal(b1-4)GlcNAc
# Summary of the method: as §1
# Gal(b1-6)Gal = target: Gal(b1-6)Gal
# Summary of the method: as §1
# Gal3S(b1-3)GlcNAc = target: Gal3S(b1-3)GlcNAc
# Summary of the method: as §1
# [20] = target: Gal3S(b1-4)[Fuc(a1-3)]GlcNAc6S
# Summary of the method: as §1
# Gal6P(b1-4)GlcNAc = target: Gal6P(b1-4)GlcNAc
# Summary of the method: as §1
# GalNAc(b1-3)Gal = target: GalNAc(b1-3)Gal
# Summary of the method: as §1
# GalNAc(b1-3)GalNAc = target: GalNAc(b1-3)GalNAc
# Summary of the method: as §1
# GalNAc(b1-6)GalNAc = target: GalNAc(b1-6)GalNAc
# Summary of the method: as §1
# [21] = target: GlcNAc(a1-3)Gal(b1-4)GlcNAc
# Summary of the method: as §1
# [22] = target: GlcNAc(b1-2)Man(a1-3)[GlcNAc(b1-4)][GlcNAc(b1-2)Man(a1-6)]Man(b1-4)GlcNAc(b1-4)[Fuc(a1-6)]GlcNAc
# Summary of the method: as §1
# [23] = target: GlcNAc(b1-3)Gal(b1-4)GlcNAc
# Summary of the method: as §1
# [24] = target: GlcNAc(b1-3)Gal(b1-4)GlcNAc(b1-2)[GlcNAc(b1-3)Gal(b1-4)GlcNAc(b1-6)]Man(a1-6)[GlcNAc(b1-3)Gal(b1-4)GlcNAc(b1-2)Man(a1-3)]Man(b1-4)GlcNAc(b1-4)GlcNAc
# Summary of the method: as §1
# [25] = target: GlcNAc(b1-3)Gal(b1-4)GlcNAc(b1-3)Gal(b1-4)GlcNAc(b1-2)Man(a1-3)[GlcNAc(b1-3)Gal(b1-4)GlcNAc(b1-3)Gal(b1-4)GlcNAc(b1-2)Man(a1-6)]Man(b1-4)GlcNAc(b1-4)[Fuc(a1-6)]GlcNAc
# Summary of the method: as §1
# [26] = target: GlcNAc(b1-3)Gal(b1-4)GlcNAc(b1-3)Gal(b1-4)GlcNAc(b1-2)[GlcNAc(b1-3)Gal(b1-4)GlcNAc(b1-3)Gal(b1-4)GlcNAc(b1-6)]Man(a1-6)[GlcNAc(b1-3)Gal(b1-4)GlcNAc(b1-3)Gal(b1-4)GlcNAc(b1-2)Man(a1-3)]Man(b1-4)GlcNAc(b1-4)[Fuc(a1-6)]GlcNAc
# Summary of the method: as §1
# [27] = target: GlcNAc(b1-3)Gal(b1-4)GlcNAc(b1-3)Gal(b1-4)GlcNAc(b1-3)Gal(b1-4)GlcNAc(b1-3)Gal(b1-4)GlcNAc(b1-2)Man(a1-3)[GlcNAc(b1-3)Gal(b1-4)GlcNAc(b1-3)Gal(b1-4)GlcNAc(b1-3)Gal(b1-4)GlcNAc(b1-3)Gal(b1-4)GlcNAc(b1-2)Man(a1-6)]Man(b1-4)GlcNAc(b1-4)[Fuc(a1-6)]GlcNAc
# Summary of the method: as §1
# [28] = target: GlcNAc(b1-3)Gal(b1-4)GlcNAc(b1-6)[GlcNAc(b1-3)]Gal(b1-4)GlcNAc
# Summary of the method: as §1
# [29] = target: GlcNAc(b1-3)[GlcNAc(b1-6)]Gal(b1-4)GlcNAc
# Summary of the method: as §1
# Kdn(a2-3)Gal(b1-3)GalNAc = target: Kdn(a2-3)Gal(b1-3)GalNAc
# Summary of the method: as §1
# [30] = target: Man(a1-2)Man(a1-2)Man(a1-6)[Man(a1-3)]Man
# Summary of the method: as §1
# [31] = target: Man(a1-2)Man(a1-3)[Man(a1-2)Man(a1-6)]Man(a1-6)[Man(a1-2)Man(a1-2)Man(a1-3)]Man
# Summary of the method: as §1
# [32] = target: Man(a1-2)Man(a1-3)[Man(a1-6)]Man(a1-6)[Man(a1-2)Man(a1-3)]Man(b1-4)GlcNAc(b1-4)GlcNAc
# Summary of the method: as §1
# [33] = target: Man(a1-2)Man(a1-6)[Man(a1-3)]Man(a1-6)[Man(a1-2)Man(a1-2)Man(a1-3)]Man(b1-4)GlcNAc(b1-4)GlcNAc
# Summary of the method: as §1
# [34] = target: Neu5Ac(a2-3)Gal(b1-4)GlcNAc(b1-3)Gal(b1-4)GlcNAc
# Summary of the method: as §1
# [35] = target: Neu5Ac(a2-3)Gal(b1-4)GlcNAc(b1-3)Gal(b1-4)GlcNAc(b1-3)[Neu5Ac(a2-3)Gal(b1-4)GlcNAc(b1-3)Gal(b1-4)GlcNAc(b1-6)]GalNAc
# Summary of the method: as §1
# Neu5Ac(a2-6)Gal(b1-4)Glc = target: Neu5Ac(a2-6)Gal(b1-4)Glc
# Summary of the method: as §1
# [36] = target: Neu5Ac(a2-6)GlcNAc(b1-4)GlcNAc
# Summary of the method: as §1
# [37] = target: Neu5Gc(a2-3)Gal(b1-4)GlcNAc(b1-3)Gal(b1-4)GlcNAc(b1-2)Man(a1-3)[Neu5Gc(a2-3)Gal(b1-4)GlcNAc(b1-3)Gal(b1-4)GlcNAc(b1-2)Man(a1-6)]Man(b1-4)GlcNAc(b1-4)GlcNAc
# Summary of the method: as §1
binder,measurement,setting,value
"Langerin K313I (Homo sapiens), Q9UJ71 (protein) STLNAQIPELKSDLEKASALNTKIRALQGSLENMSKLLKRQNDILQVVSQGWKYFKGNFYYFSLIPKTWYSAEQFCVSRNSHLTSVTSESEQEFLYKTAGGLIYWIGLTKAGMEGDWSWVDDTPFNKVQSARFWIPGEPNNAGNNEHCGNIKAPSLQAWNDAPCDITFLFICKRPYVPSEP",glycan array binding signal (z-score),[1],-0.379
same,glycan array binding signal (z-score),[2],-0.042
same,glycan array binding signal (z-score),Fuc(a1-2)[Gal(a1-3)]Gal,4.11
same,glycan array binding signal (z-score),[3],-0.164
same,glycan array binding signal (z-score),[4],-0.287
same,glycan array binding signal (z-score),[5],0.321
same,glycan array binding signal (z-score),[6],-0.358
same,glycan array binding signal (z-score),Fuc(b1-3)GlcNAc,-0.307
same,glycan array binding signal (z-score),Gal(a1-2)Gal,-0.155
same,glycan array binding signal (z-score),[7],0.468
same,glycan array binding signal (z-score),[8],-0.361
same,glycan array binding signal (z-score),[9],-0.333
same,glycan array binding signal (z-score),[10],-0.253
same,glycan array binding signal (z-score),[11],0.067
same,glycan array binding signal (z-score),Gal(b1-4)GlcNAc,-0.346
same,glycan array binding signal (z-score),[12],-0.254
same,glycan array binding signal (z-score),[13],-0.235
same,glycan array binding signal (z-score),[14],0.326
same,glycan array binding signal (z-score),[15],0.149
same,glycan array binding signal (z-score),[16],0.037
same,glycan array binding signal (z-score),[17],0.134
same,glycan array binding signal (z-score),[18],-0.373
same,glycan array binding signal (z-score),[19],-0.314
same,glycan array binding signal (z-score),Gal(b1-6)Gal,-0.178
same,glycan array binding signal (z-score),Gal3S(b1-3)GlcNAc,-0.376
same,glycan array binding signal (z-score),[20],-0.39
same,glycan array binding signal (z-score),Gal6P(b1-4)GlcNAc,-0.298
same,glycan array binding signal (z-score),GalNAc(b1-3)Gal,-0.374
same,glycan array binding signal (z-score),GalNAc(b1-3)GalNAc,3.83
same,glycan array binding signal (z-score),GalNAc(b1-6)GalNAc,-0.384
same,glycan array binding signal (z-score),[21],-0.393
same,glycan array binding signal (z-score),[22],4.2
same,glycan array binding signal (z-score),[23],3.17
same,glycan array binding signal (z-score),[24],4.12
same,glycan array binding signal (z-score),[25],3.2
same,glycan array binding signal (z-score),[26],9.38
same,glycan array binding signal (z-score),[27],-0.005
same,glycan array binding signal (z-score),[28],10.1
same,glycan array binding signal (z-score),[29],6.18
same,glycan array binding signal (z-score),Kdn(a2-3)Gal(b1-3)GalNAc,0.361
same,glycan array binding signal (z-score),[30],7.95
same,glycan array binding signal (z-score),[31],3.54
same,glycan array binding signal (z-score),[32],-0.194
same,glycan array binding signal (z-score),[33],0.146
same,glycan array binding signal (z-score),[34],-0.396
same,glycan array binding signal (z-score),[35],-0.089
same,glycan array binding signal (z-score),Neu5Ac(a2-6)Gal(b1-4)Glc,-0.278
same,glycan array binding signal (z-score),[36],-0.387
same,glycan array binding signal (z-score),[37],0.158
